Shown are actives, neighbours in structure and some others; about 5.3% of the full set was active somewhere.
IMPase Li cell = membrane-permeable IMPase blocker, potentiated with lithium. CHO-M1 cells, IP1 TR-FRET (IP-One), carbachol + lithium. Potency, µM (doses to about 59.4 µM), for inactives: at the highest dose activity, negative = IMPase inhibition, actives largely listed as inhibitors. 0.35% of 210,000 active;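 note: IP1 builds up when IMPase is blocked and the TR-FRET signal falls; potency is the fitted concentration of half-maximal effect; plate controls were basal vehicle for no effect and high inhibitor control for full effect; nearly all actives have a fitted effect of over 50% in size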
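Concentration–response in CHO-M1 cells, lithium-potentiated; 30 min at 37C. IP1 detected by competitive TR-FRET after 10 min lysis at RT. Hill-fitted AC50.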
15-hLO-2 inh = blocks human 15-lipoxygenase 2 activity | O15296 | purified 15hLO-2, xylenol orange hydroperoxide absorbance | Potency, µM (doses to about 57.1 µM), without a hit: top-dose activity change, negative = inhibition, actives largely listed as inhibitors | 0.56% of 110,000 active | AID 881; note: potency is the fitted concentration of half-maximal effect; nearly all actives have a fitted effect of over 60% in size
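Screening format was qHTS against 50 nM purified 15hLO-2 in Hepes pH 7.5 with detergent. Activity follows hydroperoxide formation from 45 uM arachidonic acid, measured as 573:405 nm absorbance ratio of the ferric-xylenol orange complex.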
ALOX12 inhib = 12-hLO (ALOX12) enzyme inhibition; P18054; Potency, µM (titrated, usually from 57.1 µM), for inactives: top-dose activity change, negative = inhibition, hits mostly inhibitors; AID 1452; 0.12% of 150,000 active; purified 12-hLO, xylenol orange hydroperoxide absorbance; note: potency is the fitted concentration of half-maximal effect; nearly all actives have a fitted effect of over 55% in size
Target sequence (P18054 whole entry, looked up): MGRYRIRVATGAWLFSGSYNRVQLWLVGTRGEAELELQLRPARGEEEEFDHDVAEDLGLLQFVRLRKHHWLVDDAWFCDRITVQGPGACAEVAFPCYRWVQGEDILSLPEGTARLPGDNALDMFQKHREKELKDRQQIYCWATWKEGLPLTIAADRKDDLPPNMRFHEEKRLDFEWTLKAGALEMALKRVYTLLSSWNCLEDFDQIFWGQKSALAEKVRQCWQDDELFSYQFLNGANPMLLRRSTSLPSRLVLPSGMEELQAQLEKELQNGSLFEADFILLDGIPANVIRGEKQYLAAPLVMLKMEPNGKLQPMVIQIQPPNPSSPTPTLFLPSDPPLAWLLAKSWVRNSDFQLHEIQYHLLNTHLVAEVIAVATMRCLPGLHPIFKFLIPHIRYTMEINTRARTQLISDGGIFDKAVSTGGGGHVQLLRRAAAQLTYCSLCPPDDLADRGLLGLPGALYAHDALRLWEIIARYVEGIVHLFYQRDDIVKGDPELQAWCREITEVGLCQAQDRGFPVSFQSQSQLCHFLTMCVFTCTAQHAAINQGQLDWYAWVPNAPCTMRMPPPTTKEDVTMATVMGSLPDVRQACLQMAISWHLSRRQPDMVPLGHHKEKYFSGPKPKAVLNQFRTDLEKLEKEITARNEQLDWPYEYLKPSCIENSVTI
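Purified human 12hLO (150 nM), preincubated 15 min with compound, then 40 uM arachidonic acid for 30 min, room temperature, Hepes pH 7.0 with 0.01% Triton X-100. Hydroperoxide detected by ferrous iron/xylenol orange; 573/405 nm absorbance ratio gives reaction progress.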
PNC assembly inh = blocks assembly of the perinucleolar compartment. PC3M PTB-GFP, PNC prevalence imaging, 16 h; active compounds read low. activity change (PNC), negative = inhibition, % at 10 µM. 3.1% of 140,000 active. AID 2417;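 active = readout at or below -70, meaning at least 70% loss of cells showing the perinucleolar compartment, a nuclear body marking cancer cells; inconclusive = readout between -30 and a set limit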;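 note: plate controls were DMSO wells for no effect and camptothecin positive control wells for full effect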
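Compounds are pinned in duplicate onto adhered PC3M cells stably expressing GFP-tagged PTB and incubated 16 h at 37 C. Cells are then fixed, nuclei stained with Hoechst, and PNC-positive cells counted.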
HPGD block = HPGD (human) dehydrogenase inhibition; purified HPGD, NADH fluorescence kinetic, PGE2 substrate; Potency, µM, for the others: at the top dose activity change, negative = inhibition, actives largely listed as inhibitors; 4.3% of 150,000 active; active = well fitted inhibition curve with a large enough effect, not every such curve was filed as active; inconclusive = small, poorly fitted or top-dose-only effect, or another doubt; inactive = no such curve, though single readings can be large or run the other way; note: potency is the fitted concentration of half-maximal effect
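NADH formation kinetics: reaction with 30 uM PGE2 and 1 mM NAD+ (final), 20 nM enzyme, Tris-HCl pH 8 with Tween 20, after 15 min compound preincubation at room temperature. Fluorescence change, last versus first of five reads.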
IMPase inh = IMPase inhibition in cells | P97697 | CHO-M1 cells, IP1 accumulation, HTRF TR-FRET ratio | inhibition (IP1 accumulation), % at 46.1 µM | 120,000 tested, under 10 active | AID 901; active = well fitted curve in the direction sought with a large enough effect in the signal ratio, not every such curve was filed as active; inconclusive = small, poorly fitted or top-dose-only effect, or a change in a side signal; inactive = no such curve, though single readings can be large or run the other way; the % refers to the signal ratio;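 note: cells stimulated with carbachol in lithium chloride buffer; plate controls were DMSO basal wells for no effect and reference inhibitor wells for full effect; higher means more IMPase inhibition seen as more IP1 and lower FRET ratio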
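Measured: the HTRF emission ratio (665/620 nm) plus the 620 nm donor channel, each fitted to the Hill equation to give AC50. Cells were CHO-M1 given compounds up to 46 uM and a 30 min carbachol stimulation at 37C.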
The depositor's hits bear a star; [ ] = another dose, or the depositor's remark. Unless noted, calls come from the whole dose curve; as a rule, active = well fitted curve in the direction sought with a large enough effect; inconclusive = small, poorly fitted or top-dose-only effect, or another doubt; inactive = no such curve, though single readings can be large; an effect the other way counts as inactive or inconclusive. Unless noted, % is set by controls: 0 for no effect and ±100 for the full control effect.

Results for COCc1c(C(=O)OCC(=O)NCCN2C(=O)CSC2=O)oc2ccccc12 ?
IMPase Li cell: 1%; ALOX12 inhib: -1%; PNC assembly inh: 36; HPGD block: -18%

Results for COc1ccc(Cn2c(SCc3cc(C)ccc3C)nc3cc(OC)c(OC)cc3c2=N)cc1 ?
IMPase Li cell: 23%[38.3 µM]; 15-hLO-2 inh: 24%; ALOX12 inhib: -3%; PNC assembly inh: -114*; HPGD block: inconclusive; IMPase inh: 5

What do the screens show for `Cc1ccc(N2C(=O)CC(Sc3ncn[nH]3)C2=O)cc1C` (configuration not stated)?
IMPase Li cell: -16%[38.3 µM]; 15-hLO-2 inh: inconclusive; ALOX12 inhib: -13%; PNC assembly inh: -1; HPGD block: 3.2µM*; IMPase inh: 4

How did Cc1cc(C(F)(F)F)nc(SCC(=O)NC2CC3CCC2C3)n1 (configuration not stated) do in these assays?
IMPase Li cell: 13%[38.3 µM]; 15-hLO-2 inh: 11%[2.29 µM]; ALOX12 inhib: 4%; PNC assembly inh: 9; HPGD block: 20µM*; IMPase inh: 2

How did COc1cc(NC(=O)C(=O)NNC(=O)C2CCCCC2)c(OC)cc1Cl do in these assays?
IMPase Li cell: -10%; ALOX12 inhib: 0%; PNC assembly inh: -95*; HPGD block: -16%

Results for COc1c(C=O)c(=O)[nH]c2c(OC)cccc12 ?
IMPase Li cell: 7%; HPGD block: -20%

What do the screens show for `O=C(CCc1nc2ccccc2[nH]1)NC1CCCCC1`?
IMPase Li cell: 8%; ALOX12 inhib: -3%; PNC assembly inh: 58; HPGD block: -12%; IMPase inh: -4

What do the screens show for `COc1cccc2[nH]c3c(=O)n(CCN(C)C)cnc3c12`?
IMPase Li cell: -1%[38.3 µM]; 15-hLO-2 inh: 3%; ALOX12 inhib: 0%; PNC assembly inh: -87*; HPGD block: inconclusive; IMPase inh: -21

Results for Cc1nnc2n(Cc3ccccc3)c(=O)c3c4c(sc3n12)COC(C)(C)C4 ?
IMPase Li cell: 11%[38.3 µM]; 15-hLO-2 inh: 2%; ALOX12 inhib: -4%; PNC assembly inh: 15; HPGD block: 16µM*; IMPase inh: 7

Results for Nc1scc2c(C(=O)N/N=C/c3ccc(Cl)cc3)nn(-c3ccccc3)c(=O)c12 ?
IMPase Li cell: 10%[38.3 µM]; 15-hLO-2 inh: inconclusive; ALOX12 inhib: inconclusive; PNC assembly inh: inconclusive; HPGD block: 14µM*; IMPase inh: inconclusive

What do the screens show for `COc1ccccc1CCNC(=O)c1cc(-c2ccccn2)nc2ccc(Br)cc12`?
IMPase Li cell: 13µM*

Results for O=C(CSc1ccc(-c2ccc(F)cc2)nn1)N1CCCCC1 ?
IMPase Li cell: -9%[38.3 µM]; 15-hLO-2 inh: 3%; ALOX12 inhib: -1%; PNC assembly inh: -7; HPGD block: 16µM*; IMPase inh: -7

How did N=c1c2c(-c3ccccc3)c(-c3ccccc3)n(Cc3ccco3)c2ncn1Cc1ccco1 do in these assays?
IMPase Li cell: 27%[38.3 µM]; 15-hLO-2 inh: -15%; ALOX12 inhib: -18%; PNC assembly inh: 19; HPGD block: -2%; IMPase inh: 22

What do the screens show for `O=C(C[N+]12CN3CN(CN(C3)C1)C2)c1ccc(-c2ccccc2)cc1`?
IMPase Li cell: -3%; 15-hLO-2 inh: -1%[11.4 µM]; ALOX12 inhib: 1%[11.4 µM]; HPGD block: -5%

How did CC(=O)c1ccccc1NC(=O)Cn1c(=O)cnc2ccccc21 do in these assays?
IMPase Li cell: 2%; ALOX12 inhib: 1%; PNC assembly inh: inconclusive; HPGD block: -14%

How did Cc1ccc(C)c(OCCCC(=O)Nc2ccc(N3CCOCC3)cc2)c1 do in these assays?
IMPase Li cell: 35%[38.3 µM]; 15-hLO-2 inh: -12%; ALOX12 inhib: -14%; PNC assembly inh: -84*; HPGD block: -2%; IMPase inh: 11

How did Cc1cc(C)nc(/N=C(/NC(=O)Nc2ccc(Cl)c(Cl)c2)Nc2cccc(Cl)c2)n1 do in these assays?
IMPase Li cell: -11%; ALOX12 inhib: -2%; PNC assembly inh: -113*; HPGD block: -4%; IMPase inh: 8

What do the screens show for `COc1ccc(CCCc2nnc(SCC(=O)Nc3cccc(C)c3)o2)cc1C`?
IMPase inh: -1

Results for COC(=O)c1ccc(NC(=O)CSc2ccccn2)cc1 ?
IMPase Li cell: 37%[38.3 µM]; 15-hLO-2 inh: 4%; ALOX12 inhib: -6%; PNC assembly inh: inconclusive; HPGD block: 11µM*; IMPase inh: -1

What do the screens show for `CCOc1cccc(CNc2ccc(O)cc2)c1OCc1ccc(Cl)cc1Cl`?
IMPase Li cell: -1%[38.3 µM]; 15-hLO-2 inh: 1.6µM*; ALOX12 inhib: inconclusive; PNC assembly inh: 9; HPGD block: -7%; IMPase inh: 12

What do the screens show for `COc1cc(C2C(C(=O)OC(C)C)=C(C)N=C3SCCC(=O)N32)ccc1OCc1ccccc1` (configuration not stated)?
IMPase inh: -6

Results for O=[N+]([O-])c1ccc(S(=O)(=O)Cc2ccccc2)c2nonc12 ?
IMPase Li cell: 7%; 15-hLO-2 inh: inconclusive; ALOX12 inhib: inconclusive; HPGD block: 3.2µM*

Results for CC(=O)c1sc(NC(=O)c2ccco2)nc1-c1ccccc1 ?
IMPase Li cell: -10%[38.3 µM]; 15-hLO-2 inh: 9%; ALOX12 inhib: -2%; PNC assembly inh: 3; HPGD block: 11µM*; IMPase inh: 6

Results for COc1ccc(N/N=C(\C=N\O)C(=O)c2ccc(OC)cc2)cc1 ?
IMPase Li cell: 35%[38.3 µM]; 15-hLO-2 inh: inconclusive; ALOX12 inhib: -16%; PNC assembly inh: -112*; HPGD block: -25%; IMPase inh: 13

What do the screens show for `CN(C(=O)c1ccc(OC2CCN(CCc3ccccc3)CC2)cc1)C1CCCCC1`?
IMPase Li cell: 19%

How did COc1ccc(C(C)(C)C)cc1NC(=O)c1cc(S(=O)(=O)N(C)C)ccc1N1CCCC1 do in these assays?
IMPase Li cell: 11%; ALOX12 inhib: -2%; PNC assembly inh: -1; HPGD block: -18%

How did Cn1c(=O)c2ncn(CC(=O)NCCC3=CCCCC3)c2n(C)c1=O do in these assays?
IMPase Li cell: 12%; ALOX12 inhib: 7%; PNC assembly inh: -100*; HPGD block: -15%; IMPase inh: -6

What do the screens show for `COc1ccc(-c2[nH]ncc2-c2csc(C)n2)c(O)c1`?
IMPase Li cell: -4%; ALOX12 inhib: -3%; PNC assembly inh: -91*; HPGD block: -13%; IMPase inh: 10

Results for C/C(=N\NC(=O)c1ccccc1[N+](=O)[O-])c1ccc(Br)s1 ?
IMPase Li cell: 2%

How did Cc1cccc(NS(=O)(=O)c2cc(C(=O)N3CCOCC3)ccc2Cl)c1 do in these assays?
IMPase Li cell: 3%

How did O=C(CSc1nnnn1-c1ccccc1)Nc1nsc(-c2ccc(Cl)cc2)n1 do in these assays?
IMPase Li cell: inconclusive; 15-hLO-2 inh: 6%[2.29 µM]; ALOX12 inhib: -3%; PNC assembly inh: inconclusive; HPGD block: inconclusive; IMPase inh: 5

Screening data as filed in PubChem BioAssay.
